PubChem BioAssay AID1159580 (chemical genetic matrix, 2015)
The campaign covered roughly 5,500 compounds. About 2,000 (36%) were called active. About 18% were inconclusive and are not listed. The list shows a part of the results. Values without a mark were called inactive. Rule as the data show it: active = normalized growth mostly below about 0.91 (no sharp cut-off); inconclusive = no clear call, values can overlap the other calls; inactive = mostly above about 0.92.

Assay: chemical genetic growth profiling, strain panel (AID 1159580);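 also: tested at 20 µM; growth read once vehicle control cultures reached saturation at 30 °C; 1 = growth at the plate median or of vehicle wells; lower values mean less growth of the strain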
Conditions: S. cerevisiae deletion strains, growth OD
[1] = locus YAR019C, strain CDC15, stronger effect = lower value
[2] = locus YBL105C, strain PKC1, stronger effect = lower value
[3] = locus YBR135W, strain CKS1, stronger effect = lower value
[4] = locus YBR136W, strain MEC1, stronger effect = lower value
[5] = locus YBR160W, strain CDC28, stronger effect = lower value
[6] = locus YDL017W, strain CDC7, stronger effect = lower value
[7] = locus YDL028C, strain MPS1, stronger effect = lower value
[8] = locus YDL101C, strain DUN1, stronger effect = lower value
[9] = locus YDL108W, strain KIN28, stronger effect = lower value
[10] = locus YDL132W, strain cdc53, stronger effect = lower value
[11] = locus YDL214C, strain PRR2, stronger effect = lower value
[12] = locus YDR052C, strain DBF4, stronger effect = lower value
[13] = locus YDR054C, strain cdc34, stronger effect = lower value
[14] = locus YDR226W, strain ADK1, stronger effect = lower value
[15] = locus YDR477W, strain SNF1, stronger effect = lower value
[16] = locus YER123W, strain YCK3, stronger effect = lower value
[17] = locus YER133W, strain GLC7, stronger effect = lower value
[18] = locus YFL009W, strain cdc4, stronger effect = lower value
[19] = locus YFL029C, strain CAK1, stronger effect = lower value
[20] = locus YFR003C, strain YPI1, stronger effect = lower value
[21] = locus YFR019W, strain FAB1, stronger effect = lower value
[22] = locus YFR028C, strain CDC14, stronger effect = lower value
[23] = locus YGR040W, strain KSS1, stronger effect = lower value
[24] = locus YGR052W, strain FMP48, stronger effect = lower value
[25] = locus YGR092W, strain DBF2, stronger effect = lower value
[26] = locus YHR030C, strain SLT2, stronger effect = lower value
[27] = locus YHR079C, strain IRE1, stronger effect = lower value
[28] = locus YHR082C, strain KSP1, stronger effect = lower value
[29] = locus YHR205W, strain SCH9, stronger effect = lower value
[30] = locus YIL147C, strain SLN1, stronger effect = lower value
[31] = locus YJL095W, strain BCK1, stronger effect = lower value
[32] = locus YJL128C, strain PBS2, stronger effect = lower value
[33] = locus YJL157C, strain FAR1, stronger effect = lower value
[34] = locus YJR016C, strain ILV3, stronger effect = lower value
[35] = locus YJR066W, strain TOR1 (second series), stronger effect = lower value
[36] = locus YJR066W, strain TOR1, stronger effect = lower value
[37] = locus YKL048C, strain ELM1, stronger effect = lower value
[38] = locus YKL067W, strain YNK1, stronger effect = lower value
[39] = locus YKL101W, strain HSL1, stronger effect = lower value
[40] = locus YKL193C, strain SDS22, stronger effect = lower value
[41] = locus YKL203C, strain TOR2, stronger effect = lower value
[42] = locus YLR113W, strain HOG1, stronger effect = lower value
[43] = locus YLR133W, strain CKI1, stronger effect = lower value
[44] = locus YLR403W, strain SFP1, stronger effect = lower value
[45] = locus YML070W, strain DAK1, stronger effect = lower value
[46] = locus YMR001C, strain CDC5, stronger effect = lower value
[47] = locus YMR205C, strain PFK2 (second series), stronger effect = lower value
[48] = locus YMR277W, strain FCP1, stronger effect = lower value
[49] = locus YNL006W, strain LST8, stronger effect = lower value
[50] = locus YNL020C, strain ARK1, stronger effect = lower value
[51] = locus YNL161W, strain CBK1, stronger effect = lower value
[52] = locus YNL183C, strain NPR1, stronger effect = lower value
[53] = locus YNL207W, strain RIO2, stronger effect = lower value
[54] = locus YNL222W, strain SSU72, stronger effect = lower value
[55] = locus YNL307C, strain MCK1 (second series), stronger effect = lower value
[56] = locus YOL078W, strain AVO1, stronger effect = lower value
[57] = locus YOL136C, strain PFK27, stronger effect = lower value
[58] = locus YOR061W, strain CKA2, stronger effect = lower value
[59] = locus YOR119C, strain RIO1, stronger effect = lower value
[60] = locus YOR231W, strain MKK1, stronger effect = lower value
[61] = locus YOR329C, strain SCD5, stronger effect = lower value
[62] = locus YPL031C, strain PHO85, stronger effect = lower value
[63] = locus YPL153C, strain RAD53, stronger effect = lower value
[64] = locus YPL204W, strain HRR25, stronger effect = lower value
[65] = locus YPL209C, strain IPL1, stronger effect = lower value
[66] = locus YPL256C, strain CLN2, stronger effect = lower value
[67] = locus YPR025C, strain CCL1, stronger effect = lower value
[68] = locus YPR106W, strain ISR1, stronger effect = lower value
[69] = locus YPR111W, strain DBF20, stronger effect = lower value
[70] = strain NNK1, stronger effect = lower value
[71] = strain TSCII, stronger effect = lower value

## CC(NC(=S)N/N=C\c1ccccc1O)c1ccccc1 (configuration not stated)
[1]
  normalized growth: 0.984
[2]
  normalized growth: 0.982
[3]
  normalized growth: 0.971
[4]
  normalized growth: 0.975
[5]
  normalized growth: 0.974
[6]
  normalized growth: 0.974
[7]
  normalized growth: 0.981
[8]
  normalized growth: 0.977
[9]
  normalized growth: 0.969
[10]
  normalized growth: 0.973
[11]
  normalized growth: 0.973
[12]
  normalized growth: 0.986
[13]
  normalized growth: 0.951
[14]
  normalized growth: 0.97
[15]
  normalized growth: 0.927
[16]
  normalized growth: 0.905
[17]
  normalized growth: 0.953
[18]
  normalized growth: 0.972
[19]
  normalized growth: 0.974
[20]
  normalized growth: 0.979
[21]
  normalized growth: 0.99
[22]
  normalized growth: 0.982
[23]
  normalized growth: 0.944
[24]
  normalized growth: 1.06
[25]
  normalized growth: 0.897
[26]
  normalized growth: 0.772 (active)
[27]
  normalized growth: 0.951
[28]
  normalized growth: 1.03
[29]
  normalized growth: 1.01
[30]
  normalized growth: 0.985
[31]
  normalized growth: 0.87
[32]
  normalized growth: 0.986
[33]
  normalized growth: 0.966
[34]
  normalized growth: 0.977
[35]
  normalized growth: 0.944
[36]
  normalized growth: 0.943
[37]
  normalized growth: 0.972
[38]
  normalized growth: 0.992
[39]
  normalized growth: 0.978
[40]
  normalized growth: 0.976
[41]
  normalized growth: 0.98
[42]
  normalized growth: 0.966
[43]
  normalized growth: 0.97
[44]
  normalized growth: 0.939
[45]
  normalized growth: 0.964
[46]
  normalized growth: 0.979
[47]
  normalized growth: 0.977
[48]
  normalized growth: 0.971
[49]
  normalized growth: 0.991
[50]
  normalized growth: 0.964
[51]
  normalized growth: 0.984
[52]
  normalized growth: 0.896
[53]
  normalized growth: 0.976
[54]
  normalized growth: 0.974
[55]
  normalized growth: 0.933
[56]
  normalized growth: 0.978
[57]
  normalized growth: 0.984
[58]
  normalized growth: 0.959
[59]
  normalized growth: 1.04
[60]
  normalized growth: 0.981
[61]
  normalized growth: 0.983
[62]
  normalized growth: 0.927
[63]
  normalized growth: 0.929
[64]
  normalized growth: 0.922
[65]
  normalized growth: 0.979
[66]
  normalized growth: 0.944
[67]
  normalized growth: 0.979
[68]
  normalized growth: 0.992
[69]
  normalized growth: 0.983
[70]
  normalized growth: 0.992
[71]
  normalized growth: 0.978

## CC(C)(C)NC(=S)N/N=C\c1ccccc1O
[1]
  normalized growth: 0.954
[2]
  normalized growth: 0.957
[3]
  normalized growth: 0.958
[4]
  normalized growth: 0.958
[5]
  normalized growth: 0.947
[6]
  normalized growth: 0.96
[7]
  normalized growth: 0.951
[8]
  normalized growth: 0.964
[9]
  normalized growth: 0.947
[10]
  normalized growth: 0.95
[11]
  normalized growth: 0.924
[12]
  normalized growth: 0.97
[13]
  normalized growth: 0.943
[14]
  normalized growth: 0.961
[15]
  normalized growth: 0.876
[16]
  normalized growth: 0.848
[17]
  normalized growth: 0.882
[18]
  normalized growth: 0.928
[19]
  normalized growth: 0.947
[20]
  normalized growth: 0.955
[21]
  normalized growth: 0.95
[22]
  normalized growth: 0.957
[23]
  normalized growth: 0.875
[24]
  normalized growth: 0.954
[25]
  normalized growth: 0.692
[26]
  normalized growth: 0.901
[27]
  normalized growth: 0.806
[28]
  normalized growth: 0.931
[29]
  normalized growth: 0.972
[30]
  normalized growth: 0.953
[31]
  normalized growth: 0.941
[32]
  normalized growth: 0.949
[33]
  normalized growth: 0.891
[34]
  normalized growth: 0.954
[35]
  normalized growth: 0.878
[36]
  normalized growth: 0.789
[37]
  normalized growth: 0.947
[38]
  normalized growth: 0.897
[39]
  normalized growth: 0.917
[40]
  normalized growth: 0.951
[41]
  normalized growth: 0.968
[42]
  normalized growth: 0.915
[43]
  normalized growth: 0.926
[44]
  normalized growth: 0.867
[45]
  normalized growth: 0.902
[46]
  normalized growth: 0.95
[47]
  normalized growth: 0.941
[48]
  normalized growth: 0.93
[49]
  normalized growth: 0.945
[50]
  normalized growth: 0.903
[51]
  normalized growth: 0.955
[52]
  normalized growth: 0.955
[53]
  normalized growth: 0.954
[54]
  normalized growth: 0.944
[55]
  normalized growth: 0.841
[56]
  normalized growth: 0.955
[57]
  normalized growth: 0.904
[58]
  normalized growth: 0.882
[59]
  normalized growth: 0.909
[60]
  normalized growth: 0.828
[61]
  normalized growth: 0.959
[62]
  normalized growth: 0.867
[63]
  normalized growth: 0.865
[64]
  normalized growth: 0.837
[65]
  normalized growth: 0.941
[66]
  normalized growth: 0.949
[67]
  normalized growth: 0.954
[68]
  normalized growth: 0.968
[69]
  normalized growth: 0.949
[70]
  normalized growth: 0.967
[71]
  normalized growth: 0.94
